Data on 8 compounds can be found in PubChem BioAssay (NCI).

Each structure is given as a SMILES string. About 83,000 compounds went through this panel and 20% of them were active in at least one assay; those are over-represented in the sample as a whole.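 Values shown are percent growth following 48 h exposure of cells in 96-well plates to a single concentration of compound; below 10 was considered active.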 Values without a mark were called inactive. Calls of active or inactive are those of the source.

Test systems include HCT-15 colon; HT29 colon; SNB-75 CNS; SNB-19 CNS; U251 CNS; PC-3 prostate; SK-MEL-5 melanoma; UACC-62 melanoma; LOX IMVI melanoma; SK-MEL-28 melanoma; SK-MEL-2 melanoma; EKVX NSCLC; SN12C renal; UO-31 renal; TK-10 renal; ACHN renal; CAKI-1 renal; A498 renal; CCRF-CEM leukemia; MOLT-4 leukemia.
Common to all, as to assay: NCI-60 one-dose screen, 48 h (100 = growth as untreated, 0 = no growth, -100 = all killed)
What all share (details): 10 µM unless noted

With `O=C(CO[N+](=O)[O-])Nc1ccc(C(=O)/C=C/c2ccc3c(c2)OCO3)cc1`, the growth with HCT-15 colon was 76.7%; in the experiment with HT29 colon, 30.1%; with SNB-75 CNS, 86.3%; in the experiment on SNB-19 CNS it was 104%; in the experiment on U251 CNS, 57.3%; in the experiment with PC-3 prostate it was 61.4%. For the same compound, the growth with SK-MEL-5 melanoma is 90.8%; in the experiment on UACC-62 melanoma, 96%; with LOX IMVI melanoma, 21.5%; in the experiment with SK-MEL-28 melanoma, 104%; in the experiment with SK-MEL-2 melanoma, 119%; in the experiment on EKVX NSCLC, 99.7%. In addition, the growth with SN12C renal was 95.4%; in the experiment with UO-31 renal, 77.1%; in the experiment with TK-10 renal, 111%; with ACHN renal, 99.2%; in the experiment with CAKI-1 renal it was 93%; with A498 renal, 107%. For the same compound, the growth is 70% in the experiment on CCRF-CEM leukemia and 99.7% in the experiment with MOLT-4 leukemia.
Regarding `COc1cc(OC)c(/C=C/C(=O)c2c(OC)cc(OC)cc2OC)c(OC)c1`, the growth was 26% with HCT-15 colon; 3.25% (active) with HT29 colon; 13.7% in the experiment on SNB-75 CNS; 32.8% with SNB-19 CNS; 14.5% with U251 CNS; 42.8% in the experiment on PC-3 prostate. For the same compound, the growth with SK-MEL-5 melanoma was 1.55% (active); in the experiment on UACC-62 melanoma it was 7.8% (active); in the experiment on LOX IMVI melanoma, 10.8%; in the experiment with SK-MEL-28 melanoma, 21.9%; with SK-MEL-2 melanoma it was 6.13% (active); with EKVX NSCLC it was 38.2%. For the same compound, the growth in the experiment on SN12C renal was 22.6%; with UO-31 renal, 30.3%; in the experiment on TK-10 renal, 46.8%; in the experiment with ACHN renal, 35.9%; in the experiment on CAKI-1 renal, 7.16% (active); in the experiment on A498 renal, 7.18% (active). The growth was 6.27% (active) in the experiment with CCRF-CEM leukemia and -2.79% (active) in the experiment on MOLT-4 leukemia.
For the compound `Nc1nc2c(c3ncccc13)C(c1ccc(Cl)c(Cl)c1)Cc1ncccc1-2` (stereo not given), the growth in the experiment on HCT-15 colon is 18.2%; in the experiment with HT29 colon it was 6.39% (active); with SNB-75 CNS, 16.4%; in the experiment on SNB-19 CNS it was 32.1%; in the experiment on U251 CNS, 16.9%; with PC-3 prostate it was 19.5%. Also, the growth in the experiment on SK-MEL-5 melanoma is 19.8%; in the experiment with UACC-62 melanoma, 26.6%; in the experiment on LOX IMVI melanoma, 28%; with SK-MEL-28 melanoma, 49.2%; in the experiment on SK-MEL-2 melanoma, 18.4%; in the experiment on EKVX NSCLC, 44.5%. In addition, the growth in the experiment on SN12C renal was 34.1%; in the experiment on UO-31 renal it was 36.9%; with TK-10 renal, 29.5%; in the experiment with ACHN renal, 30.2%; in the experiment with CAKI-1 renal it was 30.9%; in the experiment with A498 renal it was -13.5% (active). The growth is 2.45% (active) with CCRF-CEM leukemia and 5.36% (active) in the experiment on MOLT-4 leukemia.
For the compound `COc1ccc(-c2c3c(nc4n[nH]c(-c5ccc(Cl)cc5)c24)-c2ccccc2C(=O)C3=O)cc1`, the growth in the experiment on HCT-15 colon is 21.6%; in the experiment with HT29 colon it was -11.8% (active); in the experiment with SNB-75 CNS it was 54.3%; in the experiment with SNB-19 CNS it was 44.3%; in the experiment with U251 CNS, -40.2% (active); in the experiment with PC-3 prostate it was 7.97% (active). Besides, the growth was 5.41% (active) in the experiment on SK-MEL-5 melanoma; -33.7% (active) in the experiment with UACC-62 melanoma; -50.9% (active) in the experiment with LOX IMVI melanoma; 30.4% with SK-MEL-28 melanoma; -49.8% (active) in the experiment with SK-MEL-2 melanoma; 59% with EKVX NSCLC. The growth was 12% in the experiment on SN12C renal; 0.604% (active) in the experiment on UO-31 renal; -28.7% (active) in the experiment with TK-10 renal; 10.7% with ACHN renal; 47.1% in the experiment with CAKI-1 renal; 53.8% in the experiment with A498 renal. Moreover, the growth in the experiment on CCRF-CEM leukemia was -6.2% (active); in the experiment with MOLT-4 leukemia, 0.0593% (active).
With `COc1ccc(/C(=C/c2ccc3ccccc3c2)c2nn[nH]n2)cc1OC`, the growth with HCT-15 colon is 31.1%; with HT29 colon it was 5.54% (active); in the experiment on SNB-75 CNS, -7.45% (active); with SNB-19 CNS, 51.1%; in the experiment with U251 CNS it was 14.3%; in the experiment on PC-3 prostate it was 18.6%. Further, the growth was 23.5% with SK-MEL-5 melanoma; 21.5% in the experiment with UACC-62 melanoma; 37.6% with LOX IMVI melanoma; 56.6% in the experiment with SK-MEL-28 melanoma; 40.3% with SK-MEL-2 melanoma; 43.9% with EKVX NSCLC. Also, the growth is 37.2% in the experiment with SN12C renal; 41.4% with UO-31 renal; 54.5% in the experiment with TK-10 renal; 54.4% in the experiment on ACHN renal; 23.3% in the experiment with CAKI-1 renal; 14.5% with A498 renal. The growth is 19.7% in the experiment with CCRF-CEM leukemia and 37.8% in the experiment with MOLT-4 leukemia.
Take `O=C(O)c1c([N+](=O)[O-])cnc2ccccc12`: the growth is 109% in the experiment on HCT-15 colon; 107% in the experiment with HT29 colon; 88.4% with SNB-75 CNS; 91% in the experiment on SNB-19 CNS; 106% in the experiment on U251 CNS; 104% in the experiment with PC-3 prostate. The growth in the experiment on SK-MEL-5 melanoma was 97.4%; in the experiment on UACC-62 melanoma, 99.4%; in the experiment on LOX IMVI melanoma, 97.6%; in the experiment on SK-MEL-28 melanoma, 125%; in the experiment on SK-MEL-2 melanoma it was 102%; in the experiment with EKVX NSCLC, 58.2%. Also, the growth with SN12C renal is 97.2%; in the experiment on UO-31 renal it was 64.9%; in the experiment on TK-10 renal it was 102%; in the experiment on ACHN renal, 111%; in the experiment on CAKI-1 renal, 98%; with A498 renal, 118%. Further, the growth in the experiment with CCRF-CEM leukemia is 127%; with MOLT-4 leukemia it was 105%.
On to `COc1cnc2c(c1)C(=O)c1c-2n(CCCN2CCN(C)CC2)c(=O)c2cc([N+](=O)[O-])ccc12`, for which the growth was -61.2% (active) in the experiment with HCT-15 colon; -79.4% (active) in the experiment on HT29 colon; -93.2% (active) in the experiment with SNB-75 CNS; -20.6% (active) with SNB-19 CNS; -81.2% (active) in the experiment on U251 CNS; 4.16% (active) in the experiment on PC-3 prostate. Besides, the growth in the experiment with SK-MEL-5 melanoma is -97.5% (active); in the experiment on UACC-62 melanoma it was -77.9% (active); in the experiment with LOX IMVI melanoma it was -90.7% (active); in the experiment on SK-MEL-28 melanoma, -80.6% (active); in the experiment with SK-MEL-2 melanoma, -14.2% (active); in the experiment with EKVX NSCLC it was -43.8% (active). Also, the growth with SN12C renal was -57.7% (active); with UO-31 renal, -86.6% (active); in the experiment on TK-10 renal, -89.7% (active); in the experiment on ACHN renal it was -94.5% (active); in the experiment with CAKI-1 renal, -91.4% (active); in the experiment with A498 renal, -95.9% (active). Also, the growth is -27.3% (active) in the experiment on CCRF-CEM leukemia and -23.2% (active) with MOLT-4 leukemia.
For the compound `c1ccc2sc(SCCCn3ccnc3)nc2c1`, the growth in the experiment on HCT-15 colon is 98.3%; in the experiment on HT29 colon it was 67%; with SNB-75 CNS it was 117%; in the experiment on SNB-19 CNS, 94%; in the experiment on U251 CNS it was 88.2%; in the experiment on PC-3 prostate it was 80.1%. For the same compound, the growth in the experiment with SK-MEL-5 melanoma was 92.1%; in the experiment on UACC-62 melanoma, 87.8%; in the experiment with LOX IMVI melanoma it was 96.5%; with SK-MEL-28 melanoma, 109%; in the experiment on SK-MEL-2 melanoma, 68.7%; in the experiment with EKVX NSCLC, 90.5%. Also, the growth was 84.2% in the experiment on SN12C renal; 84.9% in the experiment with UO-31 renal; 84.2% with TK-10 renal; 100% with ACHN renal; 98% in the experiment on CAKI-1 renal; 80.6% in the experiment on A498 renal. Further, the growth in the experiment on CCRF-CEM leukemia is 81.6%; with MOLT-4 leukemia, 95.6%.
